These compounds were tested on Plasmodium falciparum (assay: GSK_TCMDC: Inhibition of Plasmodium falciparum Dd2 in whole red blood cells, using parasite LDH activity as an index of growth. Test compounds present at 2uM).
Assay type: functional

| SMILES | Inhibition |
| --- | --- |
| CNC(=O)C1Cc2c([nH]c3c(C)cccc23)C2(N1)C(=O)Nc1ccc(OC(F)(F)F)cc12 (stereo not given) | 50% |
| CC(C)Oc1ccc(N2CCN(CCCCNC(=O)c3ccc(NC(=O)c4ccc(Cl)cc4)cc3)CC2)c(OC(C)C)c1 | 85% |
| COc1cccc(Nc2nc(C)cc(NCc3ccc(-c4c(C)noc4C)cc3)n2)c1 | 42% |
| O=C1OC(c2ccccc2)(c2ccccc2)CN1C1CCN(Cc2ccc(O)c(Cl)c2)C1 (stereo not given) | 93% |
| Cc1[nH]c(C)c(-c2ccc(OCc3ccccc3C(F)(F)F)nc2)c(=O)c1Br | 97% |
| Cc1c(-c2cccc(NC(=O)C(C)(C)Oc3ccc(Cl)cc3)c2)nc2ncccn12 | 95% |
| CCCNC(=O)C1Cc2cc(OC)c(OC)cc2C2(N1)C(=O)N(Cc1cccc(OC)c1)c1ccccc12 (stereo not given) | 63% |
| CCc1ccccc1-c1csc(C(=O)NCC2CCN(Cc3ccc(C(C)(C)C)cc3)C2)c1.O=C(O)C(F)(F)F (stereo not given) | 15% |
| CCCNc1ccc2nccc(CCN3CCC(NCc4ccc5c(c4)NC(=O)CS5)CC3)c2n1.Cl | 17% |
| Oc1c(C(Nc2ccccn2)c2ccc(Cl)cc2Cl)ccc2cccnc12 (stereo not given) | 60% |
| FC(F)(F)c1cccnc1N1CCC(Nc2nc3cc(Cl)ccc3[nH]2)CC1 | 39% |
| Cc1cc(N(C)C2CCN(C)C2)nc(Nc2ccccc2Cl)n1 (stereo not given) | 84% |
| CSc1nc2cc3c(cc2n1C(=O)c1ccc(C)cc1)OCCO3 | 0% |
| Cc1cc(N[C@@H](Cc2ccccc2)C(=O)NCCc2ccccc2)nc(NCC2CCCCC2)n1.O=C(O)C(F)(F)F | 95% |
| COc1ccc2ncc(C#N)c(CCN3CCC(NCc4ccc5c(c4)NC(=O)CO5)CC3)c2c1.Cl | 43% |
| N=C(N)Nc1nc(-c2cccc(NC(=O)NCc3cccc4ccccc34)c2)cs1 | 32% |
| CCc1ccc(CN(Cc2ccc(C)cc2)Cc2ccc(NC(C)=O)cc2)cc1 | 79% |
| Cc1c[nH]c(-c2cccc(C(=O)NC3CCC(CCN4CCc5ccc(C#N)cc5CC4)CC3)c2)n1.Cl (stereo not given) | 69% |
| Cc1[nH]cnc1Cc1ccc2c(c1O)c1ccccc1n2C | 16% |
| O=C(Nc1ccccc1O)c1ccc(Oc2cccc(C(=O)Nc3ccccc3O)c2)cc1 | 70% |

| SMILES | Inhibition |
| --- | --- |
| COC1CCC(C(=O)Nc2ccc(-c3cccc(-c4nc5cccc(C)c5[nH]4)c3)cc2)CC1 (stereo not given) | 60% |
| Cc1ccc2[nH]c3ccccc3c(=O)c2c1 | 74% |
| Cc1cc(C2CCN(CCCCNC(=O)c3ccc(NC(=O)c4ccc(Cl)cc4)cc3)CC2)c(C)cc1OCc1nccn1C.Cl | 98% |
| CCN(CC)CCCC(C)Nc1ccnc2[nH]c3ccccc3c12 (stereo not given) | 38% |
| CC(O)C1CCCCN1C(=O)c1ccc(-c2ccc(-c3nc4cc(F)ccc4[nH]3)cc2)cc1 (stereo not given) | 99% |
| COc1ccc(CC(=O)NC(CCN2CCC3(CC2)CN(S(C)(=O)=O)c2ccccc23)c2ccc(Cl)c(Cl)c2)cc1OC (stereo not given) | 77% |
| CN(C)CCCOc1cccc(CCNCc2cccc(Oc3ccc(Cl)cc3)c2)c1.O=C(O)C(F)(F)F | 67% |
| CN(C)CCOC(=O)C1(O)CCC2CC1C2(C)C.Cl (stereo not given) | 0% |
| CCCCC1=CC2C(=O)C(C(=O)OC)=CN=C2C=C1OCc1ccccc1 (stereo not given) | 98% |
| COc1cc2ccccc2c(CON2C(=N)N=C(N)NC2(C)C)c1OC.Cl | 10% |
| Cc1ccc(C2(CN3CCC(NC(=O)c4n[nH]cc4Cl)CC3)CCCCC2)cc1 | 96% |
| CN1CCC(NCCS(=O)(=O)c2cccc(Nc3ccc(-c4cccc(F)c4)cn3)c2)CC1 | 0% |
| CC(C)c1ccc(CN2CCCCC(NC(=O)c3cc(-c4ccccc4F)cs3)C2)cc1.O=C(O)C(F)(F)F (stereo not given) | 84% |
| Br.COc1ccc(OCCCON2C(=N)N=C(N)NC2(C)C)cc1 | 94% |
| COc1ccc2nccc([C@@H](O)CN3CCC(NCCOc4ccc(F)cc4Cl)CC3)c2c1.O=C(O)C(=O)O | 85% |
| COc1ccc(-c2nnc(Sc3ccc(C#N)c([N+](=O)[O-])c3)n2CC(C)C)cc1 | 78% |
| COc1ccc(S(=O)(=O)NC2CCN(c3ccnc4cc(Cl)ccc34)C2)cc1.O=C(O)C(F)(F)F (stereo not given) | 86% |
| O=c1ccc(-c2nc3cc(Cl)c(Cl)cc3n2Cc2ccc(Cl)cc2Cl)c[nH]1 | 67% |
| COc1ccc2nc3cc(Cl)ccc3c(NCCN3CCN(C)CC3)c2c1.Cl | 99% |
| Cc1cc(NCCc2ccccc2)nc(NC(=N)Nc2cccc([N+](=O)[O-])c2)n1 | 100% |

These compounds were tested on HepG2 (assay: GSK_TCMDC: Percent inhibition of human HepG2 cell line. Test compounds present at 10uM.).
Assay type: functional

| SMILES | Inhibition |
| --- | --- |
| CNC(=O)C1Cc2c([nH]c3c(C)cccc23)C2(N1)C(=O)Nc1ccc(OC(F)(F)F)cc12 (stereo not given) | 0% |
| CC(C)Oc1ccc(N2CCN(CCCCNC(=O)c3ccc(NC(=O)c4ccc(Cl)cc4)cc3)CC2)c(OC(C)C)c1 | 31% |
| COc1cccc(Nc2nc(C)cc(NCc3ccc(-c4c(C)noc4C)cc3)n2)c1 | 33% |
| O=C1OC(c2ccccc2)(c2ccccc2)CN1C1CCN(Cc2ccc(O)c(Cl)c2)C1 (stereo not given) | 10% |
| Cc1[nH]c(C)c(-c2ccc(OCc3ccccc3C(F)(F)F)nc2)c(=O)c1Br | 35% |
| Cc1c(-c2cccc(NC(=O)C(C)(C)Oc3ccc(Cl)cc3)c2)nc2ncccn12 | 0% |
| CCCNC(=O)C1Cc2cc(OC)c(OC)cc2C2(N1)C(=O)N(Cc1cccc(OC)c1)c1ccccc12 (stereo not given) | 11% |
| CCc1ccccc1-c1csc(C(=O)NCC2CCN(Cc3ccc(C(C)(C)C)cc3)C2)c1.O=C(O)C(F)(F)F (stereo not given) | 25% |
| CCCNc1ccc2nccc(CCN3CCC(NCc4ccc5c(c4)NC(=O)CS5)CC3)c2n1.Cl | 0% |
| Oc1c(C(Nc2ccccn2)c2ccc(Cl)cc2Cl)ccc2cccnc12 (stereo not given) | 42% |
| FC(F)(F)c1cccnc1N1CCC(Nc2nc3cc(Cl)ccc3[nH]2)CC1 | 32% |
| Cc1cc(N(C)C2CCN(C)C2)nc(Nc2ccccc2Cl)n1 (stereo not given) | 1% |
| CSc1nc2cc3c(cc2n1C(=O)c1ccc(C)cc1)OCCO3 | 0% |
| Cc1cc(N[C@@H](Cc2ccccc2)C(=O)NCCc2ccccc2)nc(NCC2CCCCC2)n1.O=C(O)C(F)(F)F | 24% |
| COc1ccc2ncc(C#N)c(CCN3CCC(NCc4ccc5c(c4)NC(=O)CO5)CC3)c2c1.Cl | 25% |
| N=C(N)Nc1nc(-c2cccc(NC(=O)NCc3cccc4ccccc34)c2)cs1 | 14% |
| CCc1ccc(CN(Cc2ccc(C)cc2)Cc2ccc(NC(C)=O)cc2)cc1 | 6% |
| Cc1c[nH]c(-c2cccc(C(=O)NC3CCC(CCN4CCc5ccc(C#N)cc5CC4)CC3)c2)n1.Cl (stereo not given) | 23% |
| Cc1[nH]cnc1Cc1ccc2c(c1O)c1ccccc1n2C | 9% |
| O=C(Nc1ccccc1O)c1ccc(Oc2cccc(C(=O)Nc3ccccc3O)c2)cc1 | 33% |

| SMILES | Inhibition |
| --- | --- |
| COC1CCC(C(=O)Nc2ccc(-c3cccc(-c4nc5cccc(C)c5[nH]4)c3)cc2)CC1 (stereo not given) | 89% |
| Cc1ccc2[nH]c3ccccc3c(=O)c2c1 | 0% |
| Cc1cc(C2CCN(CCCCNC(=O)c3ccc(NC(=O)c4ccc(Cl)cc4)cc3)CC2)c(C)cc1OCc1nccn1C.Cl | 18% |
| CCN(CC)CCCC(C)Nc1ccnc2[nH]c3ccccc3c12 (stereo not given) | 0% |
| CC(O)C1CCCCN1C(=O)c1ccc(-c2ccc(-c3nc4cc(F)ccc4[nH]3)cc2)cc1 (stereo not given) | 43% |
| COc1ccc(CC(=O)NC(CCN2CCC3(CC2)CN(S(C)(=O)=O)c2ccccc23)c2ccc(Cl)c(Cl)c2)cc1OC (stereo not given) | 10% |
| CN(C)CCCOc1cccc(CCNCc2cccc(Oc3ccc(Cl)cc3)c2)c1.O=C(O)C(F)(F)F | 72% |
| CN(C)CCOC(=O)C1(O)CCC2CC1C2(C)C.Cl (stereo not given) | 10% |
| CCCCC1=CC2C(=O)C(C(=O)OC)=CN=C2C=C1OCc1ccccc1 (stereo not given) | 7% |
| COc1cc2ccccc2c(CON2C(=N)N=C(N)NC2(C)C)c1OC.Cl | 2% |
| Cc1ccc(C2(CN3CCC(NC(=O)c4n[nH]cc4Cl)CC3)CCCCC2)cc1 | 0% |
| CN1CCC(NCCS(=O)(=O)c2cccc(Nc3ccc(-c4cccc(F)c4)cn3)c2)CC1 | 27% |
| CC(C)c1ccc(CN2CCCCC(NC(=O)c3cc(-c4ccccc4F)cs3)C2)cc1.O=C(O)C(F)(F)F (stereo not given) | 18% |
| Br.COc1ccc(OCCCON2C(=N)N=C(N)NC2(C)C)cc1 | 55% |
| COc1ccc2nccc([C@@H](O)CN3CCC(NCCOc4ccc(F)cc4Cl)CC3)c2c1.O=C(O)C(=O)O | 1% |
| COc1ccc(-c2nnc(Sc3ccc(C#N)c([N+](=O)[O-])c3)n2CC(C)C)cc1 | 3% |
| COc1ccc(S(=O)(=O)NC2CCN(c3ccnc4cc(Cl)ccc34)C2)cc1.O=C(O)C(F)(F)F (stereo not given) | 12% |
| O=c1ccc(-c2nc3cc(Cl)c(Cl)cc3n2Cc2ccc(Cl)cc2Cl)c[nH]1 | 0% |
| COc1ccc2nc3cc(Cl)ccc3c(NCCN3CCN(C)CC3)c2c1.Cl | 29% |
| Cc1cc(NCCc2ccccc2)nc(NC(=N)Nc2cccc([N+](=O)[O-])c2)n1 | 21% |

From ChEMBL document CHEMBL1157539, “Thousands of chemical starting points for antimalarial lead identification” (Nature, 2010)
